# PubChem BioAssay (EPA / NIEHS)
# Activity calls are given as the source filed them. The calls were made as follows: active = hit-call score of the fitted dose curve at least 0.9, where 1 is the maximum; inactive = score below 0.9.
# Key:
# [1] = ATG_GLI_CIS: Attagene CIS-FACTORIAL HepG2 Assay for human Zinc Finger Protein GLI1 (AID 2282945); settings: HepG2, Attagene cis-factorial reporter mRNA, GLI element; actives raise or lower the signal
# Outline: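 Transiently transfected HepG2 cells report endogenous transcription factor activity via cis-element-driven reporter units. After 24 h compound exposure, reporter mRNA was measured by RT-PCR with capillary electrophoresis; bidirectional fitting against DMSO baseline.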
# [2] = molecular target: Bile acid receptor (Homo sapiens) (UniProt Q96RI1); test: ATG_IR1_CIS: Attagene CIS-FACTORIAL HepG2 Assay for human Nuclear Receptor Subfamily 1 Group H Member 4 (NR1H4), IR1 submotif (AID 2282946); settings: IR1 reporter transcription, actives raise or lower the signal
# Sequence of Bile acid receptor (Homo sapiens) (Q96RI1 whole entry, looked up): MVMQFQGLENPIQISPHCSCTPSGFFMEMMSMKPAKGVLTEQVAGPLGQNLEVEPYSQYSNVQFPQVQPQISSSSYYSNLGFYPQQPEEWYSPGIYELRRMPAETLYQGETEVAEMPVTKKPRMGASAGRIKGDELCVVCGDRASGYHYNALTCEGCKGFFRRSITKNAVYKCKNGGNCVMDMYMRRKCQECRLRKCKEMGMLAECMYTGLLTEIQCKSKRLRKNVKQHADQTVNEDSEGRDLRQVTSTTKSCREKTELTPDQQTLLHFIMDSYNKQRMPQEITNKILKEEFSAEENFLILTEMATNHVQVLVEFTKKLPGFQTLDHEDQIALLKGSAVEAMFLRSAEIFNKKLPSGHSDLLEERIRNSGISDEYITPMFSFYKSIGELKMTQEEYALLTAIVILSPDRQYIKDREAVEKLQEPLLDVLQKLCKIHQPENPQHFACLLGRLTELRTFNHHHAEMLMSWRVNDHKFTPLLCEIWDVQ
# Outline: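 HepG2 cells transiently transfected with multiple cis-promoter-driven reporter units to measure endogenous transcription factor activity; 24 h exposure. Reporter mRNA read by RT-PCR, FAM labelling, HpaI digestion and capillary electrophoresis. Bidirectional fit versus DMSO.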
# [3] = ATG_GRE_CIS: Attagene CIS-FACTORIAL HepG2 Assay for human Glucocorticoid Response Elements (GRE) (AID 2282947); settings: HepG2 GRE cis-reporter, Attagene multiplex mRNA; actives raise or lower the signal
# Outline: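 Transiently transfected HepG2 cells carrying GRE cis-reporter units (endogenous TF activity) dosed 24 h; reporter mRNA quantified by RT-PCR, 6-FAM labelling, HpaI digestion and capillary electrophoresis. Bidirectional fit versus DMSO baseline.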
# [4] = ATG_ISRE_CIS: Attagene CIS-FACTORIAL HepG2 Assay for human Interferon Regulatory Factor 1 (IRF1) binding to an Interferon-Stimulated Response Element (ISRE) (AID 2282948); settings: HepG2 ISRE cis-reporter (Attagene), mRNA transcription readout; actives raise or lower the signal
# Outline: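 Quantitation relies on labelled RT-PCR fragments separated by capillary electrophoresis. Human HepG2 cells bearing cis-promoter reporter constructs were treated 24 h; DMSO served as baseline for bidirectional fitting.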
# [5] = ATG_M_32_CIS: Attagene CIS-FACTORIAL HepG2 Assay for M32 Transcription Factor (Internal Marker) (AID 2282949); settings: HepG2 Attagene cis-factorial M32 reporter, mRNA; actives raise or lower the signal;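 also: background control marker of the multiplexed CIS panel rather than a real target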
# Outline: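 Fluorescent capillary electrophoresis peaks of HpaI-digested, FAM-labelled RT-PCR reporter products give the signal. Source: transiently transfected human liver HepG2 cells, 24 h after chemical dosing; bidirectional fitting against DMSO.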
# [6] = ATG_M_06_CIS: Attagene CIS-FACTORIAL HepG2 Assay for M06 Transcription Factor (Internal Marker) (AID 2282950); settings: HepG2 Attagene CIS-FACTORIAL M06 internal marker reporter; actives raise or lower the signal
# Outline: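 Cells (HepG2, transiently carrying cis-driven reporter units) receive chemical for 24 h before RNA isolation. Reporter cDNA is PCR-amplified, FAM-labelled by primer extension, HpaI-digested and sized on a capillary analyser.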
# [7] = molecular target: Hypoxia-inducible factor 1-alpha (Homo sapiens) (UniProt Q16665); test: ATG_HIF1a_CIS: Attagene CIS-FACTORIAL HepG2 Assay for human Hypoxia Inducible Factor 1 (HIF1A) (AID 2282951); settings: HepG2 Attagene cis-factorial HIF1a reporter transcription; actives raise or lower the signal
# Sequence of Hypoxia-inducible factor 1-alpha (Homo sapiens) (Q16665 whole entry, looked up): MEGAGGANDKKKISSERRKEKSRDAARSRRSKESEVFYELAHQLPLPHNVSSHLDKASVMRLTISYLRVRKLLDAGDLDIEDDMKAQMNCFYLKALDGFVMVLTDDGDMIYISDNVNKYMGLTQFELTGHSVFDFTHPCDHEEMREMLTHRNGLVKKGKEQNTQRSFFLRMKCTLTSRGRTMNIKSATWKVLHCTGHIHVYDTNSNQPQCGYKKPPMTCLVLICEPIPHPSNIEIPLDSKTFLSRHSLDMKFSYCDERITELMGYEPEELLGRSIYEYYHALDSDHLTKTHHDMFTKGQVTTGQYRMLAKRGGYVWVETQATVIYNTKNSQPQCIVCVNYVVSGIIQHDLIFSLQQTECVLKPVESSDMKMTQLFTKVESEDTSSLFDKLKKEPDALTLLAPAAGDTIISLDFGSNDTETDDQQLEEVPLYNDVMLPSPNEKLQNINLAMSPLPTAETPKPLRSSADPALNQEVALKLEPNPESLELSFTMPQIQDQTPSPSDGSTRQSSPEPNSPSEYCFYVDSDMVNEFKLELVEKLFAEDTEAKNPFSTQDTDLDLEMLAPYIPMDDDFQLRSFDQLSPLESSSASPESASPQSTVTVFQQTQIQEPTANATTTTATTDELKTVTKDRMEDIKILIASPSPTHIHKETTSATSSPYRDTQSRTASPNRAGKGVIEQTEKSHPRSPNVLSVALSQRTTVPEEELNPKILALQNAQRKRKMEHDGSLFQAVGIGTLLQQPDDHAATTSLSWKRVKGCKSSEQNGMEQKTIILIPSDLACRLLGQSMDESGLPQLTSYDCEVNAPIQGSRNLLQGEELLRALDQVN
# Outline: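 Dosed 24 h, transfected HepG2 cells yielded total RNA whose reporter transcripts were RT-PCR-amplified and sized by capillary electrophoresis using fluorescent labelling; DMSO defined baseline, with gain and loss of signal both fitted.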
# [8] = molecular target: Hepatocyte nuclear factor 6 (Homo sapiens) (UniProt Q9UBC0); test: ATG_HNF6_CIS: Attagene CIS-FACTORIAL HepG2 Assay for human Hepatocyte Nuclear Factor 6 (HNF6) (AID 2282952); settings: HepG2 Attagene cis-factorial HNF6 reporter transcription; actives raise or lower the signal
# Sequence of Hepatocyte nuclear factor 6 (Homo sapiens) (Q9UBC0 whole entry, looked up): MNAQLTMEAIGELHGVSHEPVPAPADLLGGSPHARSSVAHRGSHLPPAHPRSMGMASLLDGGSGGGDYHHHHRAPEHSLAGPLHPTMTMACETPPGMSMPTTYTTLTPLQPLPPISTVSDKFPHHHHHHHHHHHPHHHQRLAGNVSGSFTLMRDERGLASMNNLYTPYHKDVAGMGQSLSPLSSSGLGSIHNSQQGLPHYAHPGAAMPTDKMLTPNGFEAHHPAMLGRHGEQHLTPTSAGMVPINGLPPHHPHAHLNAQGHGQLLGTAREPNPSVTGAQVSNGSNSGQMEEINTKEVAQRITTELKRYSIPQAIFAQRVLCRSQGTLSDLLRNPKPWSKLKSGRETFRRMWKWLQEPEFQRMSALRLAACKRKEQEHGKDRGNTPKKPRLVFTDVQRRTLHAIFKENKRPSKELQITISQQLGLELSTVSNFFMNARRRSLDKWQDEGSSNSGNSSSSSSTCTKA
# Outline: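 HepG2, transient MRTU transfection (cis promoters); 24 h chemical exposure; total RNA → oligo(dT) RT → PCR → 6-FAM labelling → HpaI cut → CE; bidirectional fit vs DMSO.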
# [9] = molecular target: Heat shock factor protein 1 (Homo sapiens) (UniProt Q00613); test: ATG_HSE_CIS: Attagene CIS-FACTORIAL HepG2 Assay for human Heat Shock Transcription Factor 1 (HSE) (AID 2282953); settings: HepG2 HSE cis-reporter, Attagene RNA transcription; actives raise or lower the signal
# Sequence of Heat shock factor protein 1 (Homo sapiens) (Q00613 whole entry, looked up): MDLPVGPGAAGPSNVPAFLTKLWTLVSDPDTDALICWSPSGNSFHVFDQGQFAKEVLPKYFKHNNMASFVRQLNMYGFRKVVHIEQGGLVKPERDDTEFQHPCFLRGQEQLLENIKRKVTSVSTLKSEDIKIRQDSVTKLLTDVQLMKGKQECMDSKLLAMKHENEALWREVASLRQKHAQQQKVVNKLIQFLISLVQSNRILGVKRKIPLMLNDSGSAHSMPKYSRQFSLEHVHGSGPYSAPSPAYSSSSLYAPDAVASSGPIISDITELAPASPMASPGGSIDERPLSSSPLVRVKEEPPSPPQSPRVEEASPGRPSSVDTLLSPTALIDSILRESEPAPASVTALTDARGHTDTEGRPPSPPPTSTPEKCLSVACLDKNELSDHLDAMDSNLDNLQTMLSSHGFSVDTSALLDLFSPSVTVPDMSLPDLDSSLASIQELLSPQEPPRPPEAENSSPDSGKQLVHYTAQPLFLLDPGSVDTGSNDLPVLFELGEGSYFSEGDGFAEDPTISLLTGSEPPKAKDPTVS
# Outline: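 Liver-derived HepG2 cells carry transiently introduced multiple reporter units governed by cis promoters. Reporter RNA measured 24 h post-dose through reverse transcription, PCR amplification, fluorescent labelling and capillary electrophoresis, normalised to DMSO.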
# [10] = ATG_MRE_CIS: Attagene CIS-FACTORIAL HepG2 Assay for human Metal Responsive Element (MRE) (AID 2282954); settings: HepG2 MRE cis-reporter transcription, Attagene multiplex; actives raise or lower the signal
# Outline: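 HepG2 cells transiently transfected with cis-element-driven reporter units; mRNA measured 24 h after dosing. Reporter transcripts quantified by RT-PCR, FAM labelling, HpaI digestion and capillary electrophoresis; bidirectional fit versus DMSO.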
# [11] = ATG_PBREM_CIS: Attagene CIS-FACTORIAL HepG2 Assay for human Phenobarbital-responsive Enhancer Module (PBREM) (AID 2282955); settings: HepG2 PBREM cis-reporter, Attagene multiplexed transcription; actives raise or lower the signal
# Outline: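 Transfected liver-derived HepG2 cells exposed 24 h; PBREM reporter transcript quantified via RT-PCR and capillary electrophoresis, with activity in either direction referenced to DMSO.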
# [12] = molecular target: Paired box protein Pax-6 (Homo sapiens) (UniProt P26367); test: ATG_Pax6_CIS: Attagene CIS-FACTORIAL HepG2 Assay for human Paired Box 6 (PAX6) (AID 2282956); settings: HepG2 CIS-FACTORIAL PAX6 reporter transcription, RNA readout; actives raise or lower the signal
# Sequence of Paired box protein Pax-6 (Homo sapiens) (P26367 whole entry, looked up): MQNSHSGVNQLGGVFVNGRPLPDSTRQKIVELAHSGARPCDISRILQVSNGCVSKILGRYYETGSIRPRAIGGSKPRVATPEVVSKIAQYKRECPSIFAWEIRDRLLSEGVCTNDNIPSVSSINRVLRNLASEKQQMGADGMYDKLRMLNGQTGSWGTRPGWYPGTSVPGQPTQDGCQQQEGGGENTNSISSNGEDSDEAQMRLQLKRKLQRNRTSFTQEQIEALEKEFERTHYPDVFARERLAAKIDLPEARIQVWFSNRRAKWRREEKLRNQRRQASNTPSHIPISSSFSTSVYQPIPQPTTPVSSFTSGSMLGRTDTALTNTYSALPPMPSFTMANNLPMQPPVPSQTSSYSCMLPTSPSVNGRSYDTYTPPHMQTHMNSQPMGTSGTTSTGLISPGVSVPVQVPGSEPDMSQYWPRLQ
# Outline: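 After twenty-four hours of chemical exposure, transfected HepG2 cells are harvested for RNA. Cis-promoter reporter transcripts are amplified, fluorescently labelled and sized by capillary electrophoresis, with gain and loss of signal scored against DMSO.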
# [13] = ATG_PXRE_CIS: Attagene CIS-FACTORIAL HepG2 Assay for human Pregnane X Receptor Element (PXRE) (AID 2282957); settings: HepG2 Attagene CIS-FACTORIAL PXRE reporter, mRNA; actives raise or lower the signal
# Outline: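 Transfect HepG2 with MRTUs (cis promoter elements); dose chemical, incubate 24 h; isolate RNA, RT with oligo(dT), PCR, 6-FAM label, HpaI cut, CE. Gain/loss fit vs DMSO.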
# [14] = ATG_RORE_CIS: Attagene CIS-FACTORIAL HepG2 Assay for human RAR-related Orphan Receptor Element (RORE) (AID 2282959); settings: HepG2 Attagene cis-factorial RORE reporter, mRNA; actives raise or lower the signal
# Outline: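 Transiently transfected HepG2 reporter cells were treated 24 h. Reporter transcripts were detected by RT-PCR and capillary electrophoresis, with bidirectional fitting against DMSO.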
# [15] = ATG_Sox_CIS: Attagene CIS-FACTORIAL HepG2 Assay for human SRY-box transcription factor (SOX) (AID 2282960); settings: HepG2 Attagene cis-factorial SOX reporter, mRNA; actives raise or lower the signal
# Outline: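 Gain- or loss-of-signal endpoint, fitted bidirectionally with DMSO as negative control. Based on reporter mRNA from transfected HepG2 cells harvested 24 h post-treatment and quantified via RT-PCR and capillary electrophoresis.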
# [16] = molecular target: Transcription factor Sp1 (Homo sapiens) (UniProt P08047); test: ATG_Sp1_CIS: Attagene CIS-FACTORIAL HepG2 Assay for human Specificity Protein 1 (Sp1) (AID 2282961); settings: HepG2 Sp1 cis-reporter transcription, actives raise or lower the signal
# Sequence of Transcription factor Sp1 (Homo sapiens) (P08047 whole entry, looked up, the tested form may be a part): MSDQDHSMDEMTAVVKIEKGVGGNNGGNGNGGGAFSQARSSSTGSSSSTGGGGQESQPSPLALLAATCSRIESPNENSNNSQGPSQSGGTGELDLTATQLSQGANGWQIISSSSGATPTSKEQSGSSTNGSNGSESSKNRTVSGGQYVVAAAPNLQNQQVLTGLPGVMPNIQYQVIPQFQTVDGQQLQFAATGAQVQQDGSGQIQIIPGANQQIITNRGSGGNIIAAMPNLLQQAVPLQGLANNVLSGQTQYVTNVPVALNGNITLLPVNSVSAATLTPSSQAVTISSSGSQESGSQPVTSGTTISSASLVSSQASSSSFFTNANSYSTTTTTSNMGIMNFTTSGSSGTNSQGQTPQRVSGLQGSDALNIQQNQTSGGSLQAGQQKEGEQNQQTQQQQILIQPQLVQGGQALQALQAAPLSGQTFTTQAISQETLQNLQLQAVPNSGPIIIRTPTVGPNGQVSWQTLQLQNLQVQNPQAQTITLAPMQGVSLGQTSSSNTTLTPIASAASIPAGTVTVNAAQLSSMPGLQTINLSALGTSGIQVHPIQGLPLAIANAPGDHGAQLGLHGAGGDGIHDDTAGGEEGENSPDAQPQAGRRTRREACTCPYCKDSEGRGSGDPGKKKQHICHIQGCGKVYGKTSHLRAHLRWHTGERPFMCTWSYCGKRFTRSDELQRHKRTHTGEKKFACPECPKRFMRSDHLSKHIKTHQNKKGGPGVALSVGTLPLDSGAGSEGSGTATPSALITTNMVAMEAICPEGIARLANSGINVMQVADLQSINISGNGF
# Outline: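 Endpoint reflects endogenous Sp1 transcriptional activity, not an exogenous fusion protein: HepG2 cells with transfected cis-regulated reporters, 24 h dosing, RT-PCR/capillary electrophoresis mRNA read-out, DMSO-normalised bidirectional fit.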
# [17] = molecular target: Signal transducer and activator of transcription 3 (Homo sapiens) (UniProt P40763); test: ATG_STAT3_CIS: Attagene CIS-FACTORIAL HepG2 Assay for human Signal Transducer and Activator of Transcription 3 (STAT3) (AID 2282963); settings: HepG2, Attagene cis-factorial STAT3 reporter transcription; actives raise or lower the signal
# Sequence of Signal transducer and activator of transcription 3 (Homo sapiens) (P40763 whole entry, looked up): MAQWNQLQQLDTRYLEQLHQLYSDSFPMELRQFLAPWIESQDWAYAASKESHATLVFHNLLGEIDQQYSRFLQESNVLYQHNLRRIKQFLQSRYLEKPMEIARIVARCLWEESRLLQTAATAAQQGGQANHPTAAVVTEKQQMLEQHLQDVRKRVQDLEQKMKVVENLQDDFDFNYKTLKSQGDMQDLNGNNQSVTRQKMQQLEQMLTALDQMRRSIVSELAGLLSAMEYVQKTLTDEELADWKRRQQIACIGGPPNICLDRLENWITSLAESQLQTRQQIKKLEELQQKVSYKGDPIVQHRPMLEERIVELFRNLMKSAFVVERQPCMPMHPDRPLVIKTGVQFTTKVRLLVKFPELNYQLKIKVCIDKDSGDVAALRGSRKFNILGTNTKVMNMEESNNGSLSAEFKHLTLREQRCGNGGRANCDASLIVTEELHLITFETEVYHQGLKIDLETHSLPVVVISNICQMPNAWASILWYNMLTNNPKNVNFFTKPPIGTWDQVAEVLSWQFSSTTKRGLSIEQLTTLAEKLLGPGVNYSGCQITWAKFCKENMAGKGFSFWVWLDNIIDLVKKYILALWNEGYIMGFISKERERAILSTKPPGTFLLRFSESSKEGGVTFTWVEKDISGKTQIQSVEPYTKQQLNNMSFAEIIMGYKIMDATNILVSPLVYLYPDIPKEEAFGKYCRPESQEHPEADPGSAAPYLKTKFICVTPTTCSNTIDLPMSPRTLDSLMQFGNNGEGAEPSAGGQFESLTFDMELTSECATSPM
# Outline: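 HepG2 cells transiently transfected with multiple cis-element-driven reporter units report endogenous transcription factor activity. After 24 h compound exposure, reporter mRNA is measured by RT-PCR, 6-FAM labelling, HpaI digestion and capillary electrophoresis. Fitted bidirectionally versus DMSO.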
# [18] = ATG_TA_CIS: Attagene CIS-FACTORIAL HepG2 Assay for human TA Basal Promoter (AID 2282964); settings: HepG2 Attagene CIS-factorial TA basal promoter reporter; actives raise or lower the signal
# Outline: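 Background internal-marker endpoint from a 52-component HepG2 cis-reporter panel. Cells treated 24 h; reporter transcripts quantified via RT-PCR and CE fluorescence against DMSO baseline.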
# [19] = ATG_PPRE_CIS: Attagene CIS-FACTORIAL HepG2 Assay for human Peroxisome Proliferator-activated Response Element (PPRE) (AID 2282958); settings: HepG2 PPRE cis-element reporter, Attagene transcription factor profiling; actives raise or lower the signal
# Outline: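 Measured endpoint: PPRE-controlled reporter mRNA, detected by RT-PCR and capillary electrophoresis fluorescence, from transiently transfected HepG2 cells 24 h after dosing. Curves fitted in both directions using DMSO baseline.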
# [20] = ATG_SREBP_CIS: Attagene CIS-FACTORIAL HepG2 Assay for human Sterol Regulatory Element Binding (SREBP) (AID 2282962); settings: HepG2 Attagene cis-factorial SREBP reporter, mRNA; actives raise or lower the signal
# Outline: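 Twenty-four hours after chemical dosing of transfected HepG2 cultures, reporter RNA was converted to cDNA, amplified, end-labelled with 6-FAM and resolved by capillary electrophoresis. Responses were fitted relative to DMSO.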
smiles,measurement,setting,value
CC(C)OB(OC(C)C)OC(C)C,outcome,[1],inactive
same,outcome,[2],inactive
same,outcome,[3],inactive
same,outcome,[4],inactive
same,outcome,[5],inactive
same,outcome,[6],inactive
same,outcome,[7],inactive
same,outcome,[8],inactive
same,outcome,[9],inactive
same,outcome,[10],inactive
same,outcome,[11],inactive
same,outcome,[12],inactive
same,outcome,[13],inactive
same,outcome,[14],inactive
same,outcome,[15],inactive
same,outcome,[16],inactive
same,outcome,[17],inactive
same,outcome,[18],inactive
CCC(C)(C)C1CCC(OC)CC1 (centres undefined),outcome,[1],inactive
same,outcome,[2],inactive
same,outcome,[4],inactive
same,outcome,[5],inactive
same,outcome,[6],inactive
same,outcome,[7],inactive
same,outcome,[8],inactive
same,outcome,[9],inactive
same,outcome,[10],inactive
same,outcome,[11],inactive
same,outcome,[12],inactive
same,AC50,[13],3.33 µM (active)
same,outcome,[19],inactive
same,outcome,[14],inactive
same,outcome,[15],inactive
same,outcome,[16],inactive
same,outcome,[20],inactive
same,outcome,[17],inactive
same,outcome,[18],inactive
c1ccc(Cc2ccccc2)cc1,outcome,[1],inactive
same,outcome,[2],inactive
same,outcome,[3],inactive
same,outcome,[4],inactive
same,outcome,[5],inactive
same,outcome,[6],inactive
same,outcome,[8],inactive
same,outcome,[9],inactive
same,outcome,[10],inactive
same,outcome,[12],inactive
same,outcome,[13],inactive
same,outcome,[14],inactive
same,outcome,[15],inactive
same,outcome,[16],inactive
same,outcome,[20],inactive
same,outcome,[17],inactive
same,outcome,[18],inactive
CC(=O)c1ccc(O)cc1,outcome,[1],inactive
same,outcome,[2],inactive
same,outcome,[3],inactive
same,outcome,[4],inactive
same,outcome,[5],inactive
same,outcome,[6],inactive
same,outcome,[7],inactive
same,outcome,[8],inactive
same,outcome,[9],inactive
same,outcome,[10],inactive
same,outcome,[11],inactive
same,outcome,[12],inactive
same,AC50,[13],100 µM (active)
same,outcome,[19],inactive
same,outcome,[14],inactive
same,outcome,[15],inactive
same,outcome,[16],inactive
same,outcome,[20],inactive
same,outcome,[17],inactive
same,outcome,[18],inactive
